ELG1 DNA repair – inhibitors of ELG1-dependent DNA repair in HEK293T cells | hit rate 2.3% among 330,000 | Potency, µM (titrated, usually from 46.1 µM), usual class: inhibitors | HEK293T ELG1-luciferase reporter, luminescence, 16 h; DNA damage induced by 5-fluorouridine; note: nearly all actives have a fitted effect of over 55% in size
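5-Fluorouridine DNA damage + compound/DMSO, 2,000 cells/well, 16 h, 37 °C/5% CO2. ONE-Glo, 30 min RT, luminescence. Readout = decrease in reporter signal.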
TDP1 cell CPT – DT40-hTDP1 cell growth loss with CPT; AID 686979; chicken DT40 Tdp1-/-;hTDP1 cells + 20 nM CPT, ATP luminescence, 48 h; Potency, µM (top dose mostly 46.2 µM), actives largely listed as inhibitors; hit rate 12% among 420,000; note: nearly all actives have a fitted effect of over 55% in size
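Cell growth measured by CellTiter-Glo luminescence after a minimum 48 h, 37 C compound exposure with 20 nM CPT in Tdp1-knockout DT40 cells stably expressing hTDP1, seeded 400/well; qHTS titration format.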
12-LOX inh – blocks human arachidonate 12S-lipoxygenase; P18054; purified 12hLO, xylenol orange hydroperoxide absorbance; Potency, µM (series often up to 108 µM), most hits filed as inhibitors; hit rate 1.1% among 580,000
Target sequence (P18054 whole entry, looked up): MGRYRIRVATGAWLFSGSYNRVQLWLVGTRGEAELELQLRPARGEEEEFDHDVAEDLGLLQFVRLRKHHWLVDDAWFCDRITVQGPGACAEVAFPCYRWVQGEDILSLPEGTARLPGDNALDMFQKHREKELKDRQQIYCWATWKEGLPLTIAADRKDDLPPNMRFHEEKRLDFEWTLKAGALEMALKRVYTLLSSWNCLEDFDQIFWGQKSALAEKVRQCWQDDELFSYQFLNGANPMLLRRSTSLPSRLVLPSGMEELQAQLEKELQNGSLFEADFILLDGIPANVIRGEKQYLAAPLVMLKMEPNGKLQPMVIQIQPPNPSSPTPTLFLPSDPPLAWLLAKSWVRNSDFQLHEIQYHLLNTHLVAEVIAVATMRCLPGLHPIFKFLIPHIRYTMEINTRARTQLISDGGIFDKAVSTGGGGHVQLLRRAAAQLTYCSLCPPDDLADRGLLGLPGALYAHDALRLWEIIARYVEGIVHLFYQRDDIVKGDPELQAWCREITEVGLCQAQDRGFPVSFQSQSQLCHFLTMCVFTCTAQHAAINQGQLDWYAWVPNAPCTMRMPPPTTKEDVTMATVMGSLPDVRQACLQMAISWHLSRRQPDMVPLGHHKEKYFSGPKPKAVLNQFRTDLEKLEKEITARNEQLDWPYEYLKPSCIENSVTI
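Purified human 12hLO (150 nM final) in 25 mM Hepes, 0.01% Triton X-100, pH 7.0 was preincubated 15 min at room temperature with compound. Then 40 uM arachidonic acid was added, 30 min. Hydroperoxide was read by Fe-XO absorbance ratio 573/405 nm.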
RORgamma inh – ROR gamma (mouse) transcription inhibition. P51450. Drosophila S2 Gal4-RORgamma UAS-luciferase reporter, 20 h. Potency, µM (series often up to 53.6 µM), usual class: inhibitors. hit rate 5.4% among 310,000. AID 2551; note: nearly all actives have a fitted effect of over 60% in size
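ROR gamma transcriptional activity was tracked as Gal4-UAS luciferase output in stably transfected Drosophila Schneider cells, with compound added 1 hr before 700 uM copper sulfate induction and a 20 hr ambient-temperature incubation.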
Gal4-VP16 FLuc – Gal4-VP16 reporter inhibition counter-screen; Drosophila S2 Gal4-VP16 UAS-luciferase, luminescence, 20 h; Potency, µM (doses to about 53.6 µM), most hits filed as inhibitors; hit rate 3.5% among 310,000; AID 2546;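 note: Gal4-VP16 expression switched on by copper sulfate through the metallothionein promoter; nearly all actives have a fitted effect of over 50% in size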
DT40 TDP1 no CPT – qHTS for Inhibitors of human tyrosyl-DNA phosphodiesterase 1 (TDP1): qHTS in cells in absence of CPT. DT40 Tdp1-/- hTDP1 cells, no CPT, ATP luminescence, 48 h. Potency, µM (series often up to 46.2 µM), usual class: inhibitors. hit rate 15% among 420,000; note: nearly all actives have a fitted effect of over 55% in size
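Growth kinetics read by CellTiter-Glo luminescence after ≥48 hr at 37 °C. Cells: DT40 Tdp1-/- stably carrying human TDP1, 400 per well, compound exposure in the absence of CPT (DMSO vehicle).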
Numbers stand for hits; 0 = inactive; ? = inconclusive; - = no result given; ! = not active in a repeat; [ ] = another dose, or the depositor's remark. Sampled rows, rich in hits. Any-hit rate of the full collection: about 15%. Calls come from the whole dose curve; as a rule, active = well fitted curve in the direction sought with a large enough effect; inconclusive = small, poorly fitted or top-dose-only effect, or another doubt; inactive = no such curve, though single readings can be large; an effect the other way counts as inactive or inconclusive.

SMILES | ELG1 DNA repair | TDP1 cell CPT | 12-LOX inh | RORgamma inh | Gal4-VP16 FLuc | DT40 TDP1 no CPT
COc1cc(C(=O)COC(=O)c2ccc3c(c2)OCCO3)cc(OC)c1OC | - | 15µM | 0 | - | - | ?
COc1ccc2c(C)c(CC(=O)Nc3ccc4c(c3)OCCO4)c(=O)oc2c1 | - | - | 0 | - | - | -
Cn1c(CSc2nc3ccccc3n2C)nc2ccccc21 | ? | 0 | 0 | 10µM | 0 | 0
O=C(Nc1cccc(C(F)(F)F)c1)C1CCN(S(=O)(=O)c2cccnc2)CC1 | 0 | ? | 0 | 0 | 0 | 21µM
CCCCC(=O)N(C)c1c(C)nc2ccc(C(=O)NCc3ccccc3OC)cn12 | - | 0 | 0 | - | - | 0
CCN(CCCNC(=O)c1cc2c(=O)[nH]c3ccc(C)cc3c2s1)c1ccc(C)cc1 | - | ? | 0 | - | - | ?
O=C(N/N=C/c1cn(-c2ccccc2)nc1-c1cc2ccccc2o1)c1cccnc1 | ? | 3.26µM | 0 | 3.98µM | 1.41µM | 5.17µM
COc1cc(NC(=O)c2ccco2)c(C(=O)O)cc1OC | 0 | 0 | 0 | 0 | 0 | 0
O=C(N/N=C\C=C\c1ccco1)c1cncc(Br)c1 | 0 | 0 | 0 | 2.2µM | ? | ?
O=C1NC2(CCCN(C(=O)c3cccnc3)C2)Oc2ccccc21 (configuration not stated) | - | - | 0 | - | - | -
Cc1nn(C)c2nc(NCCCN3CCNC(=O)C3)sc12 | - | - | 0 | - | - | -
COc1ccc(Cc2nc3ccc(C(=O)N4CCN(C)C(C)C4)cc3o2)cc1OC (configuration not stated) | 0 | ? | 0 | 0 | ? | 18µM
CN(c1ccc(F)cc1)S(=O)(=O)N1CCCC(C(=O)NCc2cccc(Br)c2)C1 (configuration not stated) | - | 15µM | 0 | - | - | 12µM
CCCC(=O)Nc1ccc(-c2nc3cc(C)c(C)cc3o2)cc1 | ? | 0 | 0 | 1.3µM | ? | 0
Cc1cc(OCC(=O)NNC(=S)NCC2CCCO2)cc(C)c1Cl (configuration not stated) | ? | ? | 0 | 3.2µM | 6.3µM | ?
Cc1cccc(CSCCNC(=S)Nc2ccccc2)c1 | ? | ? | ? | 5.6µM | 5.6µM | 18µM
CC(C)(C)OC(=O)C[C@H]1C/C=C\C[C@H](CC(=O)N(CCO)Cc2ccccc2)C(=O)NC[C@H](c2ccccc2)OC1=O | 0 | 16µM | 0 | - | - | ?
NC(=O)NC(=O)CSc1nc(C2CCCCC2)n(-c2ccccc2)n1 | 0 | 0 | 0 | 0 | 0 | ?
Cc1cccc(-c2nccc3c(=O)cc(N4CCN(C)CC4)oc23)c1 | - | - | 0 | - | - | -
O=C(O)Cn1nnc(-c2ccccc2)c1COc1ccccc1 | - | 0 | ? | - | - | 0
COc1ccc(N(Cc2cccs2)C(=O)c2ccco2)cc1 | - | 23.1µM | ? | - | - | ?
CCOc1ccc(CCN2C(=S)N([C@@H](Cc3ccccc3)CN3CCC[C@@H]3CN3C(=S)NC[C@@H]3CC(C)C)C[C@@H]2Cc2ccccc2)cc1 | - | ? | ? | - | - | 14.6µM
CC(=O)Nc1ccc(NC(=O)C2CCCN(C(=O)c3ccc(Cl)cc3)C2)cc1 (configuration not stated) | 0 | 0 | ? | 0 | 0 | 0
Cc1ccc(C(C)C)c(Oc2ccc(C#N)c(C#N)c2)c1 | - | - | 0 | - | - | -
COc1ccc2[nH]c(C)c(C(=O)CNc3nccs3)c2c1 | - | 7.9µM | - | - | - | 10µM
SMILES | ELG1 DNA repair | TDP1 cell CPT | 12-LOX inh | RORgamma inh | Gal4-VP16 FLuc | DT40 TDP1 no CPT
Cc1ccc(C(=O)NCCSc2ccc(Cl)cc2)cc1S(=O)(=O)Nc1ccccc1 | 21µM | ? | 0 | 0 | ? | ?
COc1ccc(NC(=O)CN(C)S(=O)(=O)c2ccc3[nH]c4c(c3c2)CCCC4)cc1OC | - | ? | 0 | - | - | 16µM
CC(=O)N[C@@H]1CN(C(=O)CCCS(N)(=O)=O)C[C@H]1c1ccc(C)cc1 | - | - | 0 | - | - | -
COc1ccc(Cn2c(CCC(=O)Nc3cc(OC)c(OC)c(OC)c3)nc3cccnc32)cc1 | - | 16.4µM | 0 | - | - | ?
COc1ccc(Cn2c(C(=O)O)c(CNCc3cccs3)c3ccc(C)cc32)cc1 | - | ? | ? | - | - | 18µM
COc1ccc(Cn2ccnc2SCC(=O)NCc2ccccc2)cc1 | - | 16µM | 0 | - | - | ?
CCCOc1ccccc1C(=O)Nc1ccc(S(=O)(=O)N2CCN(C)CC2)cc1 | ? | 18µM | 0 | 0 | 0 | 16µM
Cc1ccc(NS(=O)(=O)c2ccc(Br)cc2)nc1 | 0 | 0 | 0 | 0 | 0 | 0
COc1ccc(C2=NOC(Cn3nc(C(=O)NCc4ccco4)cc3-c3ccccc3)C2)cc1 (configuration not stated) | ? | ? | ? | - | - | 16.4µM
COC(=O)c1cccc(CSC(C)C(=O)NCC(C)C)c1 (configuration not stated) | - | - | 0 | - | - | -
O=C(Nc1cc(F)c(F)c(F)c1)N1CC2CC(C1)[C@H]1CCCC(=O)N1C2 (some centres not stated) | - | - | 0 | - | - | -
CCCc1cc(CN2CCOCC2)c(O)c(CN2CCOCC2)c1O | - | 15µM | 35µM | - | - | 18µM
Cc1[nH]n(C(N)=S)c(=O)c1N=Nc1ccc(S(=O)(=O)N2CCCCCC2)cc1 | 0 | ? | ? | 0.89µM | 2.5µM | 21µM
Cc1ccc(C(C)C)c(OCC(=O)Nn2c(=O)[nH]c3ccccc3c2=O)c1 | 0 | 0 | 0 | 0 | 0 | ?
CC1CC(C)CN(C(=O)CCNC(=O)c2ccccc2Cl)C1 (configuration not stated) | ? | 0 | 0 | 15.8µM | ? | 0
COc1ccc(NC(=O)C2CCCN(S(=O)(=O)c3ccc4c(c3)CCCN4C(C)=O)C2)cc1Cl (configuration not stated) | ? | 20.6µM | 0 | 0 | ? | ?
CN(C(=O)CSc1ccc2c(c1)OCCCO2)c1ccccc1 | - | - | 0 | - | - | -
COCCCNc1nc2c(c(=O)n(Cc3ccc(Cl)cc3)c(=O)n2C)n1C | ? | 0 | 0 | ? | 0 | 0
COC(=O)Cn1c(=NC(=O)c2ccc(OC)cc2)sc2cc(OC)ccc21 | 0 | ? | 0 | 0 | 0 | 9.2µM
O=[N+]([O-])c1ccccc1S(=O)(=O)NC1CCCC1 | 0 | 0 | 0 | 0 | 0 | 0
CCN1CCC(N2CCC(Oc3ccccc3-c3nc(-c4ccncc4)no3)C2)CC1 (configuration not stated) | - | - | 0 | - | - | -
O=C(COc1ccc2ccc(=O)oc2c1)Nc1ccc(N2CCCCC2)cc1 | 0 | ? | 0 | - | - | 18.4µM
Cc1cc(C)cc(NC(=S)NCc2cccs2)c1 | 0 | 15µM | ? | 2.2µM | 11µM | ?
C=C(C)C1CC=C(C)/C(=N/O)C1 (configuration not stated) | - | - | 0 | - | - | -
